Bioassay records as filed in PubChem BioAssay.
Dicer inh: inhibitors of human Dicer processing of pre-microRNA | Q9UPY3 | 47,000 tested, 6% active | AID 1347074 | cat-ELCCA pre-miR-21 Dicer processing, chemiluminescence; active compounds read high | z-score at 25 µM; in the data active means z-score above about 3, passing the limit was not always enough;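 further: plate controls were vehicle for no effect and no enzyme for full effect; higher signal means more uncleaved substrate so more Dicer inhibition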
The depositor's hits bear a star; ! = a repeat was not active. Only a selection was taken, and hits are over-represented in it overall.

Screening CCOC(=O)NC(=S)Nc1ccc(C(C)(C)C)cc1Cl returned Dicer inh 2.7.
Screening Cc1ccc(C)n1-c1cc([N+](=O)[O-])ccc1N1CCN(C(=O)N(C)C)CC1 returned Dicer inh 0.36.
Screening CN(C)CCNc1ncnc2c1sc1nc3c(cc12)COC(C)(C)C3 returned Dicer inh 0.01.
CCCCC(=O)N1c2ccccc2NC2=C(C(=O)CCC2)C1c1cccc(Br)c1 (stereo unspecified) was read as Dicer inh -1.1.
Screening CCCCc1c(C)nc2c(OC)cccc2c1SCCC(=O)O returned Dicer inh 3.5*.
For Cc1ccc(-c2cc(=O)c3c(=O)n(-c4ccccc4)[nH]c3[nH]2)cc1 the results were Dicer inh -0.59.
For Cc1nc(C)c(C(=O)NNC(=O)c2ccc(C(F)(F)F)cc2)s1 the results were Dicer inh -0.39.
CC[n+]1c(/C=C/N(C)c2ccccc2)sc2cc(NC(C)=O)ccc21 was read as Dicer inh -0.58.
`CCn1nc(C)cc1-c1n[nH]c(=S)n1CCCOC` gave Dicer inh 0.1.
`COC(=O)C1=C(C(=O)OC)SC(=C2C(=S)C(C)(C)N(C(C)=O)c3cc(C)ccc32)S1` gave Dicer inh 0.05.
`Cc1cc(C=C2C(=O)NC(=S)NC2=O)cc(C)c1O` gave Dicer inh -1.6.
For O=C(CSc1nn2cnnc2s1)N1CCc2ccccc21 the results were Dicer inh 3.1*.
`CSC(N)=Nc1ccc(Cl)cc1` gave Dicer inh 3*!.
CC1=NN(c2ccccc2)C(C2=C(C)CCCC2(C)C)C1 (stereo unspecified) was read as Dicer inh 3.2*.
`Cc1cc2cc(N(C(=O)c3ccncc3)S(=O)(=O)c3cc(C)c(C)cc3C)ccc2o1` gave Dicer inh -0.81.
For C[C@H](N)C(=O)Nc1ccc([N+](=O)[O-])cc1 the results were Dicer inh -0.67.
For Nc1nc2ccc(-c3nc4ccccc4o3)cc2s1 the results were Dicer inh 1.8.
Cc1ccccc1CN1C(=O)C(O)(CC(=O)c2cccs2)c2cc(Cl)ccc21 (stereo unspecified) was read as Dicer inh 5.3*.
`COc1ccc(OC)c(C2Nc3ccccc3NC3=C2C(=O)CC(c2ccccc2)C3)c1` (stereo unspecified) gave Dicer inh 0.27.
`N=c1c(C(N)=O)cc2c(=O)n3ccccc3nc2n1Cc1ccco1` gave Dicer inh 1.9.
`O=C(CSc1nnc2ccccn12)Nc1ccc(-c2nc3ccccc3s2)cc1` gave Dicer inh 3.5*.
Screening O=C1C2ON(c3ccccc3)C(c3ccco3)C2C(=O)N1c1ccc(Br)cc1 (stereo unspecified) returned Dicer inh 0.66.
`COCc1cc(=O)n2[nH]c(NC(C)=O)nc2n1` gave Dicer inh 8.6.
N[C@@H](Cc1ccccc1)c1nnc(SCc2ccccc2)o1 was read as Dicer inh -0.29.
Screening OC(CNCc1ccco1)COc1ccccc1 (stereo unspecified) returned Dicer inh 2.8.
`COc1ccc(CNC(=S)NCCCO)cc1` gave Dicer inh -1.3.
COc1ccc(-c2ccnc3[nH]n(-c4nc(C)cc(C)n4)c(=O)c23)cc1 was read as Dicer inh 0.7.
For Cc1c2c(n3c(nc4ccccc43)c1C#N)N(Cc1cccnc1)CC2 the results were Dicer inh -1.2.
Screening CC(=O)Nc1ccc(-n2sc3c(c2=S)-c2ccccc2NC3(C)C)cc1 returned Dicer inh 5.3*.
O=c1oc2ccccc2n1Cc1ccccc1Cl was read as Dicer inh 4.9*.
COc1ccc2c(c1)CCc1sc(NC(=O)c3cccs3)nc1-2 was read as Dicer inh -0.15.
C1CN(c2nsnc2OCCOc2nsnc2N2CCOCC2)CCO1 was read as Dicer inh -0.25.
`CCCOc1nc2c(c(=O)n(C)c(=O)n2C)n1C(C)c1ccccc1` (stereo unspecified) gave Dicer inh 3.5*.
For C=C1SC(Nc2cc(C)c(C)cc2C)=NC1(C)C the results were Dicer inh -0.53.
For CCSc1nnc2[nH]c(=O)cc(N)n12 the results were Dicer inh 2.5.
Cc1cc(C)c(N=c2oc(C(C)(C)C)cs2)cc1C was read as Dicer inh -3.4.
CCCS(=O)(=O)C/C(N)=N/OC(=O)c1ccc(Cl)cc1 was read as Dicer inh -0.54.
Screening Cc1ccc(SCc2c(Cl)sc3ccccc23)cc1 returned Dicer inh 0.15.
`CCOC(=O)C(C(=O)OCC)c1c([N+](=O)[O-])c(=O)n(C)c2ccccc12` gave Dicer inh -1.6.
CCOC(=O)c1c(CN2CCOCC2)oc2ccc(OC)cc12 was read as Dicer inh 3.5*.
`CSCCn1c(-c2ccccc2)cc(C(=O)Nc2ccc3c(c2)OCCO3)c1C` gave Dicer inh -1.4.
Screening COc1cc2c(cc1OC)C(c1ccccc1Cl)N(C(=O)c1sc3ccccc3c1Cl)CC2 (stereo unspecified) returned Dicer inh -0.14.
Screening CC(=O)N1N=C(c2cccs2)CC1c1cn(-c2ccccc2)nc1-c1cccs1 (stereo unspecified) returned Dicer inh -2.3.
COc1ccc(OC)c(C2C(C#N)=C(C)NC3=C2C(=O)CC(c2ccc(Cl)cc2)C3)c1 (stereo unspecified) was read as Dicer inh 0.49.
O/N=C/c1ncc(C(F)(F)F)cc1Cl was read as Dicer inh -0.65.
O=C(OCCN=C1NS(=O)(=O)c2ccccc21)c1ccc(F)cc1 was read as Dicer inh 0.1.
CCOC(=O)C1=NN(c2ccc(Cl)cc2)/C(=C2\C(=O)NN=C2c2ccccc2)S1 was read as Dicer inh -5.3.
For CCOC(=O)C1CCN(S(=O)(=O)c2ccc(Br)cc2)CC1 the results were Dicer inh 0.45.
CCOC(=O)N1CCN(CC(O)COc2cc(C)ccc2C(C)C)CC1 (stereo unspecified) was read as Dicer inh 3.5*.
For COC(=O)COc1ccc2c(c1)C(=O)c1cc(OCC(=O)OC)ccc1-2 the results were Dicer inh -4.1.
COc1cc(C(F)(F)F)nc2ccc(Br)cc12 was read as Dicer inh -5.1.
For Cc1c(S(=O)(=O)c2ccc(Cl)cc2)cnc2cc(C(C)(C)C)nn12 the results were Dicer inh 0.69.
Cn1c2c(c(=O)n(C)c1=O)C(c1ccc(O)cc1)C1C(=O)c3ccccc3C1=N2 (stereo unspecified) was read as Dicer inh -0.21.
Screening O=C1NNC(SCc2ccc(Br)cc2)=Nc2ccccc21 returned Dicer inh 0.11.
Screening Cc1oc(S(=O)(=O)N2CCCCC2)cc1C(=O)Nc1ccc(F)cc1 returned Dicer inh -0.5.
Screening O=C(Nc1cc2ccccc2s1)NC1Cc2ccccc2C1 returned Dicer inh -0.16.
Screening O=C1OCc2cccc3cccc(c23)S(=O)c2cccc3cccc1c23 (stereo unspecified) returned Dicer inh -1.2.
`COc1ccc(-c2cc(NS(=O)(=O)c3cccc(F)c3)n(-c3ccc(Cl)c(Cl)c3)n2)cc1` gave Dicer inh -0.11.
